This note sets out measurements from PubChem BioAssay.

Molecules are shown by their SMILES. Where “and” joins values, the source holds several entries; their conditions need not be identical. Identical values can stand only once. Inconclusive results are not listed. For some of these results: Entries with a potency or affinity are not part of this list. Calls of active or inactive are those of the source. Rule as the data show it, unless noted: active = inhibition above about 80%; inactive = the rest.

Assay [1] can be described thus: inhibitors of Cryptococcus chitosan production, flow cytometry, Cibacron Brilliant Red staining (AID 1347148; call rule not given here;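 also: compound exposure lasted three days at 37 degrees C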). The following applies: Cryptococcus neoformans chitosan, stronger effect = lower value; at 10 µM unless noted.
The nature of assay [2]: rescue of polyQ-huntingtin neuronal dysfunction in worms, whole organism, C. elegans mechanosensory neurons, N-terminal huntingtin (AID 1599). To be noted: touch response, stronger effect = higher value.
A short description of assay [3]: inhibitors of polyQ protein aggregation (AID 1604). The following applies: polyglutamine-induced protein aggregation inhibition assay; stronger effect = higher value; tested at 2.5 µM.
The nature of assay [4]: enhancers of glutamate uptake in motor neurons, MN-1 cell line (AID 1612).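 Also: tested at 1 µM final; 0% = mean of DMSO vehicle wells on each plate; positive means more glutamate uptake than control and negative means less.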 The following applies: MN-1 motor neuron cells, stronger effect = higher value.
Assay [5] can be described thus: reducers of polyQ inclusions in PC12 cells, cell-based, NGF-treated PC12, GFPQ80 (AID 1614).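 Also: lower means fewer inclusions and 0 means no inclusions at all.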 To be noted: PC12 NGF-treated GFP-polyQ80 inclusion reduction.
Assay [6] is described as follows: suppressors of polyglutamine aggregation in yeast, 75Q-TubH (AID 1616). The following applies: S. cerevisiae 75Q-TubH polyglutamine aggregation suppression; stronger effect = higher value.
Assay [7] can be described thus: growth inhibition of DIPG glioma cells, dose response, cell-based, SU-DIPG-IV, MIPE4.0, CellTiter-Glo, qHTS (AID 1347063; cut-off not given, nearly all actives have AC50 up to about 30 µM;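 also: compound exposure lasted 48 hours before the viability readout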). The following applies: SU-DIPG-IV viability, CellTiter-Glo ATP luminescence.
A short description of assay [8]: HepG2 cytotoxicity, primary screen, cytotoxicity control for P. falciparum antimalarial project, cell-based, ATP luminescence (AID 2303;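 active = inhibition above 50%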;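 also: 0% = DMSO wells and 100% = digitonin-killed cells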). To be noted: HepG2 viability, 24-48 h, at 10 µM, stronger effect = higher value.
Assay [9] has as its target L-lactate dehydrogenase (Plasmodium falciparum (isolate CDC / Honduras)) (UniProt Q27743). The assay can be described thus: PfLDH activity inhibition – cell lysate, 3D7 strain, counter-screen for P. falciparum growth inhibition project (AID 2304; call rule not given here;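 also: 0% = vehicle and 100% = reference inhibitor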). The following applies: P. falciparum 3D7 crude extract, LDH APAD/NBT absorbance; at 2 µM; stronger effect = higher value.
Assay [10] can be described thus: inhibition of 3D7 malaria parasite growth – strain 3D7 (AID 2306; call rule not given here;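 also: 0% = DMSO wells and 100% = chloroquine plus artemisinin control wells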). To be noted: P. falciparum 3D7 erythrocytic growth, LDH absorbance, 72 h; at 2 µM; stronger effect = higher value.
The target in assay [11] is Calcium-dependent protein kinase 1 (Plasmodium falciparum (isolate 3D7)) (UniProt P62344). The assay can be described thus: PfCDPK1 kinase inhibitors, biochemical, TCAMS library (AID 1159585; cut-off not given, nearly all actives have IC50 up to about 0.98 µM;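 also: inhibitors leave more ATP so luminescence rises with inhibition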). The following applies: recombinant PfCDPK1, Kinase-Glo ATP depletion luminescence.
Calcium-dependent protein kinase 1 (Plasmodium falciparum (isolate 3D7)), sequence (P62344 whole entry, looked up): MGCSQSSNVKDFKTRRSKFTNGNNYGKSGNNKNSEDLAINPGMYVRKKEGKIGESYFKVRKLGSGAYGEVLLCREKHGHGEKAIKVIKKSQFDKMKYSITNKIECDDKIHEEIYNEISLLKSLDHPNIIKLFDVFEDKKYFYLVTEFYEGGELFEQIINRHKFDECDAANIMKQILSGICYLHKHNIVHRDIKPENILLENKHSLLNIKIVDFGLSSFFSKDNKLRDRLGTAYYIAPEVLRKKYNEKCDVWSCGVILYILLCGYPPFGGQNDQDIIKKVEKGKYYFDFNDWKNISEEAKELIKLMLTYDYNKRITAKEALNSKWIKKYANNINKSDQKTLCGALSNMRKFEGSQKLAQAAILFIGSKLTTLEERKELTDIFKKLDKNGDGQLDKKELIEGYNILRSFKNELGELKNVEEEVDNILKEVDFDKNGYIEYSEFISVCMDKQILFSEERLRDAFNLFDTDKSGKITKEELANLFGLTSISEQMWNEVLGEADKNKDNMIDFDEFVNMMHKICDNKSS
The target in assay [12] is Plasmodium falciparum protein kinase 6 (PK6, PF3D7_1337100) (UniProt Q8IDW1). The assay can be described thus: PfPK6 kinase inhibitors, biochemical, TCAMS library (AID 1159586; call rule not given here). To be noted: recombinant PfPK6, Kinase-Glo ATP depletion luminescence.
Plasmodium falciparum protein kinase 6 (PK6, PF3D7_1337100), sequence (Q8IDW1 1-305): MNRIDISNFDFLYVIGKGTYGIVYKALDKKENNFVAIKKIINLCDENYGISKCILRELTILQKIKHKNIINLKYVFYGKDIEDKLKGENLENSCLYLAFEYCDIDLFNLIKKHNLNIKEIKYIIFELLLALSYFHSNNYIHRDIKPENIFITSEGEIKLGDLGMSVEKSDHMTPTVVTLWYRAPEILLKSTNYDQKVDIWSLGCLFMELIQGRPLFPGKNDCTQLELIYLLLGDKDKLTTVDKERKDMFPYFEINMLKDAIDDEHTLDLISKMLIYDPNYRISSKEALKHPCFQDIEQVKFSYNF
Assay [13] concerns the target Protein kinase 7 (PK7), Plasmodium falciparum 3D7 (PF3D7_0213400) (UniProt Q7YTF7). The assay can be described thus: inhibition of Plasmodium PK7 catalytic activity – biochemical, TCAMS antimalarial set, Kinase-Glo luminescence (AID 1159587; call rule not given here). To be noted: recombinant PfPK7, Kinase-Glo ATP depletion luminescence.
Assay [14] can be described thus: CRL2098 osteosarcoma cell growth inhibition, synergistic combos for chromothripsis tumors, BGB or cisplatin IC20 combos (AID 1671454).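 Also: cells exposed for 96 h before readout; 0% = vehicle DMSO and 100% = killing by high DMSO.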 The following applies: CRL2098 osteosarcoma cells, drug combinations, stronger effect = higher value.
Assay [15] in a line: HD-MB03 medulloblastoma cell growth inhibition, synergistic combos for chromothripsis tumors, BGB or cisplatin IC20 combos (AID 1671455; in the data active = inhibition above about 83%;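 also: 0% = vehicle DMSO and 100% = high DMSO as cytotoxic control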). To be noted: HD-MB03 medulloblastoma cells, stronger effect = higher value.
Assay [16] can be described thus: UWB1.289 ovarian carcinoma cell growth inhibition, synergistic combos for chromothripsis tumors, BGB or cisplatin combos (AID 1671456).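 Also: cells exposed to compound for four days; 0% = vehicle DMSO and 100% = killing by high DMSO.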 To be noted: UWB1.289 ovarian carcinoma cells, stronger effect = higher value.
Assay [17] can be described thus: LFS_MB_2R medulloblastoma cell growth inhibition, synergistic combos for chromothripsis tumors, cisplatin combos (AID 1671457).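 Also: cells exposed to compound for four days before readout.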 To be noted: LFS_MB_2R medulloblastoma cells, stronger effect = higher value.
Assay [18] is described as follows: UWB1.289_BRCA1 ovarian cancer growth, cell-based, BGB or cisplatin combinations (AID 1671459). To be noted: UWB1.289 BRCA1 ovarian carcinoma, drug combinations, stronger effect = higher value.
Assay [19] is described as follows: human astrocyte viability loss, single and combined drugs, cytotoxicity control for chromothriptic childhood tumor combination screen, cell-based, BGB or cisplatin IC20 combos (AID 1671460).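 Also: cells exposed to compounds for 96 hours before viability readout; 0% = vehicle and 100% = killing control.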 To be noted: Human astrocytes, drug combinations, stronger effect = higher value.
The target in assay [20] is ATP-dependent translocase ABCB1 (Homo sapiens) (UniProt P08183). The assay can be described thus: MDR1 (ABCB1) efflux transporter inhibition, cell-based (AID 377; in the data active = fluorescence slope change above about 50%). To be noted: MDR1-expressing cells, fluorescent substrate accumulation slope; stronger effect = higher value; concentration not given here.
ATP-dependent translocase ABCB1 (Homo sapiens), sequence (P08183 whole entry, looked up): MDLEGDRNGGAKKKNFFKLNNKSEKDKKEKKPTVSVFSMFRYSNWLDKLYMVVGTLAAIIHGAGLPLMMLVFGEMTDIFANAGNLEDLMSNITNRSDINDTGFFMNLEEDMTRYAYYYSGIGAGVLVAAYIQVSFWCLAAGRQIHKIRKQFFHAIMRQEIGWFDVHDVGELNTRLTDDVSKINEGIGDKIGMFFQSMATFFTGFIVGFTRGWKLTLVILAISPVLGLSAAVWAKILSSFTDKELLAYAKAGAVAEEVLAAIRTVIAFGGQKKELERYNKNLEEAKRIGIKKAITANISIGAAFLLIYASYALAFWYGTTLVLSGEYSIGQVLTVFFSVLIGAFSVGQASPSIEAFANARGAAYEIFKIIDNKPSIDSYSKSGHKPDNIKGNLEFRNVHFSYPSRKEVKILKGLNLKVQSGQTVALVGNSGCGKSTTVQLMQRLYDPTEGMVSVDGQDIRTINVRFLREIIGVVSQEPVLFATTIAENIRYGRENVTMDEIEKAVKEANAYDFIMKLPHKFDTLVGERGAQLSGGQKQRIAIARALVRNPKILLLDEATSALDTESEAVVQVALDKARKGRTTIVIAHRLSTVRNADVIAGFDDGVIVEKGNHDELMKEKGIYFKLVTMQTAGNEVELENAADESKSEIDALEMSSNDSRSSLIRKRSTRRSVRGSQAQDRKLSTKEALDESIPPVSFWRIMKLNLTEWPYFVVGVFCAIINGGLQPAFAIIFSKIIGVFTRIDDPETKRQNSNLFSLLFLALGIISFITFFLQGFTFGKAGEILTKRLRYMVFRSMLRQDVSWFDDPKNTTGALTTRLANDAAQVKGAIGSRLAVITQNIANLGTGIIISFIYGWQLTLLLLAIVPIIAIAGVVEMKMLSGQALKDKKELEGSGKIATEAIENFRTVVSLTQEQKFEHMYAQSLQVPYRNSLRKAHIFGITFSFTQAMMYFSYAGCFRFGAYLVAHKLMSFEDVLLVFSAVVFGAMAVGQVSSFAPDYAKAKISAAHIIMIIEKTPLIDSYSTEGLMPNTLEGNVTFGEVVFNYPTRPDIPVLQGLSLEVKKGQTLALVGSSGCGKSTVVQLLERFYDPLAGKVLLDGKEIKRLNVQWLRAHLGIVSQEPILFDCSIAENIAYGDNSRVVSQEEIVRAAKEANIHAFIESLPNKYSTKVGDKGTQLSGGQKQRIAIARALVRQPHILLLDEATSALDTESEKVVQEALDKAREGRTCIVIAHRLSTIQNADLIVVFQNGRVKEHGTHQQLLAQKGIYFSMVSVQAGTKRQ
The mark [21] stands for this setting: measured here: combination with BGB at IC20, at 0.5 µM.
Setting [22] is: measured here: combination with cisplatin at IC20, at 0.5 µM.
The mark [23] stands for this setting: measured here: combo with BGB at IC20, at 0.5 µM.
Where [24] appears, read: measured here: combo with cisplatin at IC20, at 0.5 µM.
[25] abbreviates: measured here: inhibition with BGB combination, at 0.05 µM.
[26] abbreviates: measured here: inhibition with cisplatin combination, at 0.05 µM.
Where [27] appears, read: measured here: combination with cisplatin, at 0.5 µM.
Setting [28] is: measured here: combination with cisplatin, at 5 µM.
Setting [29] is: BGB combination, concentration series, at 5 µM.
Setting [30] is: cisplatin combination, concentration series, at 5 µM.
[31] abbreviates: measured here: combo with BGB IC20, at 0.5 µM.
[32] abbreviates: measured here: combo with cisplatin IC20, at 0.5 µM.

Protein kinase 7 (PK7), Plasmodium falciparum 3D7 (PF3D7_0213400), sequence (Q7YTF7 1-343): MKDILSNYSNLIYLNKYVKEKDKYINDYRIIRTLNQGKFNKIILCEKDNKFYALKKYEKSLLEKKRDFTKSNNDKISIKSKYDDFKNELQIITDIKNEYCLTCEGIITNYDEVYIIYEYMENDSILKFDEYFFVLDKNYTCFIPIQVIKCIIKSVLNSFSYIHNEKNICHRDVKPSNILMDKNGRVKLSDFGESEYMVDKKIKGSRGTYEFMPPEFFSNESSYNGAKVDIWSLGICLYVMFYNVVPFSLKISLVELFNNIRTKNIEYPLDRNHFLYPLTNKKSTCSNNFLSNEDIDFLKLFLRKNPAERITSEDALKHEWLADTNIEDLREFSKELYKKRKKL
L-lactate dehydrogenase (Plasmodium falciparum (isolate CDC / Honduras)), sequence (Q27743 whole entry, looked up): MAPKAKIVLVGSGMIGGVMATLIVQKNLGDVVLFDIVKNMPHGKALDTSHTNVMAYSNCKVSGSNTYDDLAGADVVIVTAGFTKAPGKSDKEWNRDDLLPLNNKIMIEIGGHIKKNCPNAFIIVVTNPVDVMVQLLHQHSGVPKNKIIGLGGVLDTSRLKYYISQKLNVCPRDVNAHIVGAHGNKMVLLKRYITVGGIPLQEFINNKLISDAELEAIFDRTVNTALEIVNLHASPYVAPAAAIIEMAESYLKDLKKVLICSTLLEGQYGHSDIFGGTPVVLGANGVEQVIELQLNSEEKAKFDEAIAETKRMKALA

`Cc1cccc(Nc2cc(Cl)nc(SCC(=O)O)n2)c1C`: the fold fluorescence in assay [1] is 4.05 (inactive).
On to `Cc1ccc(O)cc1`, for which, in [2], the rescue above control is -1.33. The same compound yielded an inhibition of aggregation in assay [3] of 83.3%. Also, in assay [4], the glutamate uptake change was found to be 1.82%. Besides, in [5], the inclusion score is 2. In [6], this compound registered an aggregation suppression score of 1.04.
With `O=C(O)CCC(=O)OC[C@@H](NC(=O)C(Cl)Cl)[C@H](O)c1ccc([N+](=O)[O-])cc1`, the rescue above control in assay [2] is -1.33. The inhibition of aggregation in assay [3] was 74.7%. In assay [4], the glutamate uptake change worked out at 7.22%. The compound also returned an inclusion score in assay [5] of 2. Also, the aggregation suppression score in assay [6] was 1.43.
For the compound `CNS(=O)(=O)CCc1ccc2[nH]cc(C3CCN(C)CC3)c2c1`, the outcome in assay [7] was inactive.
Take `COc1cc(Cc2cnc(N)nc2N)cc(OC)c1OC`: the inhibition was 0% (inactive) in assay [8] and 3% (inactive) in assay [9]. Besides, the growth inhibition in assay [10] is 88% (active). In addition, the result in assay [11], in [12] and in assay [13] was inactive.
For `CCCC(CCC)C(=O)O`, the inhibition in assay [14] (at 0.5 µM) is -45.4% (inactive) and -15.9% (inactive); in assay [14] (setting [21]) it was -45.9% and -23.5%; in assay [14] (setting [22]) it was -34.5% and 0.202%; in [15] (at 0.5 µM), -15.1% (inactive) and -0.6% (inactive); in assay [15] (setting [23]), -17% and -10.3%; in assay [15] (setting [24]), -14.1% and 6.37%. Also, the inhibition in assay [16] (at 0.5 µM) is -4.81% (inactive) and 13.2% (inactive); in assay [16] (setting [25]), -26.3% and 5.38%; in assay [16] (setting [26]), -23.4% and 27.8%; in assay [17] (at 0.5 µM), -16.9% (inactive) and 1.18% (inactive); in assay [17] (setting [27]), -15.6% and 6.48%; in [17] (setting [28]), -69.4% and 11.4%. For the same compound, the inhibition is -15.2% and 3.45% in assay [18] (setting [29]); -19% (inactive) and 7.15% (inactive) in [18] (at 0.5 µM); 0.227% and -13.4% in assay [18] (setting [30]); -9% (inactive) and 2.09% (inactive) in [19] (at 0.5 µM); -11% and 1.03% in assay [19] (setting [31]); 0.797% and 9.29% in assay [19] (setting [32]).
With `CCn1cc(C(=O)O)c(=O)c2ccc(C)nc21`, the inhibition in [14] (at 0.5 µM) is -8.42% (inactive) and -27% (inactive); in [14] (setting [21]) it was -13.8% and -3.06%; in assay [14] (setting [22]), 2.7% and -23.8%; in assay [15] (at 0.5 µM), -1.5% (inactive) and -3.12% (inactive); in assay [15] (setting [23]), -0.571% and -10.6%; in assay [15] (setting [24]), -1.78% and 8.77%. Besides, the inhibition in assay [16] (at 0.5 µM) is 13.8% (inactive) and -1.94% (inactive); in [16] (setting [25]), -3.65% and -15.7%; in [16] (setting [26]), 2.92% and -1.74%; in assay [17] (at 0.5 µM) it was 5.5% (inactive) and -20.2% (inactive); in assay [17] (setting [27]), 1.69% and -14.8%; in assay [17] (setting [28]), 8.3% and -22.4%. The inhibition was 11.3% and 18.4% in assay [18] (setting [29]); 11% (inactive) and -9.48% (inactive) in [18] (at 0.5 µM); 7.14% and -4.85% in [18] (setting [30]); 1.03% (inactive) and 6.47% (inactive) in [19] (at 0.5 µM); -4.36% and 3.89% in assay [19] (setting [31]); 17.2% and 0.487% in assay [19] (setting [32]).
Take `O=C(O)COCCN1CCN(C(c2ccccc2)c2ccc(Cl)cc2)CC1` (stereo not given): in assay [20], the fluorescence slope change is 28.7% (inactive). Moreover, the result in assay [7] was inactive.
For the compound `Cc1ccc(/C(=C\CN2CCCC2)c2ccccn2)cc1`, the fluorescence slope change in [20] was 91.4% (active). For the same compound, in [2], the rescue above control was -10.7. The inhibition of aggregation in assay [3] was found to be 23.8%. In [4], the glutamate uptake change is -7.2%. The inclusion score in assay [5] stood at 2. Moreover, the aggregation suppression score in assay [6] was found to be 0.939.
Regarding `CC1(C)[C@H](C(=O)O)N2C(=O)C[C@H]2S1(=O)=O`, the compound was called inactive in assay [7].
For `O=C(O)c1cn(C2CC2)c2cc(N3CCNCC3)c(F)cc2c1=O`, the fluorescence slope change in assay [20] was 54.5% (active). In [2], this compound yielded a rescue above control of 13.4. Moreover, the inhibition of aggregation in [3] was 20.6%. Besides, the glutamate uptake change in assay [4] is -1.59%. The inclusion score in [5] stood at 2. In assay [6], this compound had an aggregation suppression score of 1.3.
In the case of `O=S(=O)(c1cccc2cnccc12)N1CCCNCC1`, the fold fluorescence in assay [1] is 2.56 [at 137.3 µM] (active).
